According to the supplement of paper PMC9135407:
Where “and” joins values, the source holds several entries; their conditions need not be identical. Equal entries are not always repeated. Structures can show the parent of a compound that is named as a salt. Screen size: about 5,800 compounds; about 620 (11%) showed activity. The list comes from a sample in which actives are over-represented; it also holds similar structures and randomly drawn compounds. Values without a mark were called inactive.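 The calls were made as follows: active = score above a cut-off or among the top three wells of a plate; in these data no inactive exceeds 0.85.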

Tested on: primary human hepatic stellate cells (donor 1)
Assay: scaled lipid accumulation score (0 = DMSO-like, 1 = nortriptyline-like); higher = stronger HSC inactivation (lipid re-accumulation), active = hit call of the paper
Details: 48 h
[1] = library stock concentration: 1 mM
[2] = library stock concentration: 10 mM
[3] = library stock concentration: 3.33 mM

## c1ccc(-c2[nH]ncc2-c2ccnc3ccccc23)nc1
[1]
  scaled lipid accumulation score: ≤ 0
[2]
  scaled lipid accumulation score: ≤ -0.001

## CC1=C(/C=C/C(C)=C/C=C/C(C)=C/CO)C(C)(C)CCC1 [Retinol]
Library stock concentration: 7 mM
  scaled lipid accumulation score: ≤ 0
[2]
  scaled lipid accumulation score: ≤ 0

## NC(=O)c1cc[n+](CC2=C(C(=O)[O-])N3C(=O)[C@@H](NC(=O)Cc4cccs4)[C@H]3SC2)cc1 [Cefalonium]
  scaled lipid accumulation score: ≤ 0

## O=NN(CCCl)C(=O)NC1CCCCC1 [Lomustine]
[3]
  scaled lipid accumulation score: 0.044
Library stock concentration: 8.6 mM
  scaled lipid accumulation score: 0.014
[2]
  scaled lipid accumulation score: ≤ 0

## CN1[C@@H]2CC[C@H]1C[C@@H](OC(=O)C(O)c1ccccc1)C2 (mixture of isomers) [DL-Homatropine hydrobromide]
[2]
  scaled lipid accumulation score: 0.242

## CN1[C@@H]2CC[C@H]1C[C@@H](OC(c1ccccc1)c1ccccc1)C2 [Cogentin Mesylate]
[2]
  scaled lipid accumulation score: 0.598

## CN1[C@@H]2CC[C@H]1C[C@@H](OC(=O)C(O)c1ccccc1)C2 (mixture of isomers) [Homatropine hydrobromide (R,S)]
  scaled lipid accumulation score: 0.043

## CN1[C@@H]2CC[C@H]1C[C@@H](OC(c1ccccc1)c1ccccc1)C2 [Benztropine mesylate]
[3]
  scaled lipid accumulation score: 0.003

## C1[C@@H](N(C)[C@@H]2C1)C[C@@H](OC(c3ccccc3)c4ccccc4)C2.CS(O)(=O)=O (stereo partly specified) [Benztropine mesylate]
[2]
  scaled lipid accumulation score: 0.873 (active)

## CN1C2CCC1CC(OC(c1ccccc1)c1ccccc1)C2.CS(=O)(=O)O (stereo unspecified) [Benztropine mesylate]
[2]
  scaled lipid accumulation score: 1.05 (active)

## CN1[C@@H]2CC[C@H]1C[C@@H](OC(c1ccccc1)c1ccccc1)C2 [Benztropine]
Library stock concentration: 4.9 mM
  scaled lipid accumulation score: 0.193
[2]
  scaled lipid accumulation score: 0.38

## CN1C2CCC1CC(OC(=O)C(O)c1ccccc1)C2 (stereo unspecified) [Homatropine bromide]
[2]
  scaled lipid accumulation score: ≤ 0

## CN1C2CCC1CC(OC(=O)C(O)c1ccccc1)C2 (stereo unspecified) [Homatropine Bromide]
[3]
  scaled lipid accumulation score: ≤ 0
[2]
  scaled lipid accumulation score: ≤ -0.001

## CN1CCC(OC(c2ccccc2)c2ccccc2)CC1 [Diphenylpyraline hydrochloride]
  scaled lipid accumulation score: 0.332
Library stock concentration: 6.3 mM
  scaled lipid accumulation score: 0.256
[2]
  scaled lipid accumulation score: 0.235

## CCOC(=O)Nc1cc(-c2ccc(C)c(NS(C)(=O)=O)c2)nn2c(C)nnc12 [Bromosporine]
[3]
  scaled lipid accumulation score: 0.166
[2]
  scaled lipid accumulation score: 0.621

## CCCCCCCCCCCCCCCCOC[C@H](CO)OC(C)=O [Hexadecyl Acetyl Glycerol]
[1]
  scaled lipid accumulation score: ≤ 0

## CNC(=O)c1ccccc1Nc1nc(Nc2ccc(N3CCOCC3)cc2OC)ncc1Cl
Library stock concentration: 80 uM
  scaled lipid accumulation score: ≤ -0.016
Library stock concentration: 400 uM
  scaled lipid accumulation score: ≤ -0.016
Library stock concentration: 2 mM
  scaled lipid accumulation score: ≤ -0.016
[3]
  scaled lipid accumulation score: ≤ 0
[2]
  scaled lipid accumulation score: ≤ 0 and ≤ -0.016

## CNC(=O)c1c(F)cccc1Nc1nc(Nc2cc3c(cc2OC)CCN3C(=O)CN(C)C)nc2[nH]ccc12 [listing 1 of 2 here]
[2]
  scaled lipid accumulation score: 0.776

## CNC(=O)c1c(F)cccc1Nc1nc(Nc2cc3c(cc2OC)CCN3C(=O)CN(C)C)nc2[nH]ccc12 [listing 2 of 2 here]
[3]
  scaled lipid accumulation score: 0.98 (active)

## O=C(c1ccc2c(c1)OCCO2)N1CCCCC1
[2]
  scaled lipid accumulation score: ≤ -0.07

## COC(=O)C1=CC[C@@]23CC[C@@H]([C@@](C)(/C=C/C=C(\C)C(=O)O)OC2=O)[C@@]3(OC(C)=O)CC1 [Pseudolaric Acid B]
[1]
  scaled lipid accumulation score: ≤ 0

## CCCC[C@H](C)C[C@H](O)/C=C/[C@H]1[C@H](O)CC(=O)[C@@H]1CCCCC(CC(=O)O)OC (stereo partly specified) [3-methoxy Limaprost]
[1]
  scaled lipid accumulation score: 0.012

## CCCCCC(=O)OC[C@H](CO)OC(=O)CCCCC [1,2-Dihexanoyl-sn-glycerol]
[1]
  scaled lipid accumulation score: 0.007

## CC(C)(CO)Cc1cc(C(C)(C)C)c(O)c(C(C)(C)C)c1 [listing 1 of 2 here]
[2]
  scaled lipid accumulation score: 0.139

## CC(C)(C=O)Cc1cc(C(C)(C)C)c(O)c(C(C)(C)C)c1
[2]
  scaled lipid accumulation score: 0.21 and ≤ -0.006

## CC(C)(CO)Cc1cc(C(C)(C)C)c(O)c(C(C)(C)C)c1 [listing 2 of 2 here]
[2]
  scaled lipid accumulation score: 0.861 (active)

## N.N.O=C([O-])C[O-].[Pt+2] [Nedaplatin]
Library stock concentration: 6.6 mM
  scaled lipid accumulation score: 0.028

## CC(C)[C@@H](O)CC[C@@H](C)[C@H]1CC[C@H]2[C@@H]3CC=C4C[C@@H](O)CC[C@]4(C)[C@H]3CC[C@]12C [24(S)-hydroxycholesterol]
Library stock concentration: 12.4 mM
  scaled lipid accumulation score: 0.006
